A selection: hits, their analogues and other compounds. The true share with any hit is near 4%.
Autofluor counter: flagged as autofluorescent in microsphere protease counterscreen; fluorescence intensity (concentration not given with the values); compound autofluorescence counterscreen, microsphere flow cytometry; stronger effect = higher value; actives 3.1% (n = 360,000); AID 624483; in the data active means fluorescence intensity above about 16000; inconclusive means no clear call, values can overlap the other calls
BoNT A protease: blocks Botulinum neurotoxin A light chain protease; multiplex microsphere protease substrate cleavage, flow cytometry; inhibition, % at 10 µM; actives 0.17% (n = 360,000); AID 588499
Anthrax LF inh2: inhibitors of Bacillus anthracis lethal factor protease; actives 0.12% (n = 360,000); multiplex microsphere protease cleavage assay, LF; inhibition, % at 10 µM
BoNT F protease: inhibitors of Botulinum neurotoxin F light chain protease | Multiplex microsphere protease cleavage assay, flow cytometry | inhibition, % at 10 µM | actives 0.22% (n = 360,000); in the data active means inhibition above about 35%, passing the limit was not always enough; inconclusive means no clear call, values can overlap the other calls
VHR inh abs: DUSP3 (human) phosphatase inhibition | P51452 | AID 1654 | actives 0.52% (n = 290,000) | recombinant VHR phosphatase, pNPP absorbance | inhibition, % at 13.3 µM; in the data active means inhibition above about 50%
Target sequence (P51452 whole entry, looked up): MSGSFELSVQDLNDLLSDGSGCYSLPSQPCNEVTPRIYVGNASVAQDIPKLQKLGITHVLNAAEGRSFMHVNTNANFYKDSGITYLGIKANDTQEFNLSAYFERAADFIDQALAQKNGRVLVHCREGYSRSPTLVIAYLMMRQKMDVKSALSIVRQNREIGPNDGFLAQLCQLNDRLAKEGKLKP
MazEF act: MazEF (E. coli) toxin RNase activation; FAM/BHQ RNA-DNA oligo cleavage fluorescence, 5 h; actives 0.32% (n = 350,000); P0AE70; activation, % at 20 µM; in the data active means activation above about 50%
Target sequence (P0AE70 whole entry, looked up): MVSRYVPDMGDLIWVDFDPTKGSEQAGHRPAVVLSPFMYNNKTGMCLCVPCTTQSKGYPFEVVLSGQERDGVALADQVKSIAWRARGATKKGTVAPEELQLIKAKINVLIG
A number is an active result; . = inactive; ? = inconclusive; / = no result given; + = active, no number. Unless noted, no stated cut-off is given here; in the data, active means inhibition above about 30%; inconclusive means no clear call, values can overlap the other calls; inactive means below that.

SMILES	Autofluor counter	BoNT A protease	Anthrax LF inh2	BoNT F protease	VHR inh abs	MazEF act
O=C(NCC(=O)N1CCCCCCC1)c1cccc([N+](=O)[O-])c1	.	.	.	.	/	.
Cc1ccccc1Cn1c(Cc2ccccc2)nc2ccccc21	24142	?	.	.	.	.
N/C(=N\OC(=O)Cc1ccc(-c2ccccc2)cc1)c1cccnc1	.	.	.	.	.	.
CCOC(=O)N1CCN(CC(O)COC(CC)c2ccccc2)CC1 (stereo not given)	.	.	.	.	.	.
CC(C)c1ccc(Nc2c([N+](=O)[O-])c(=O)n(C)c3ccccc23)cc1	/	/	/	/	.	.
CCCNC(=O)Cc1ccsc1	21829	.	.	.	.	.
Cc1cccn2c(=O)c(/C=C(\C#N)C(=O)NCc3ccco3)c(N3CCCC(C)C3)nc12 (stereo not given)	.	.	.	.	55.4	.
COc1cccc(NC(=O)N(CCCN2CCOCC2)C(C)c2cc3ccccc3o2)c1 (stereo not given)	21426	.	.	.	.	.
O=[N+]([O-])c1cccnc1Nc1ccc(Cl)cc1	.	.	.	.	/	.
COc1cc(NC(=O)C2CC(=O)NC3=C2C(=O)CCC3)cc(OC)c1 (stereo not given)	20659	.	.	.	.	.
Cn1c(SCC(=O)Nc2nc3c(s2)CCCC3)nnc1-c1ccccc1	20299	.	.	.	.	.
CCn1cc(C(=O)NCCCOC(C)C)c2cc(OC)c(OC)cc2c1=O	.	.	.	.	.	.
Cc1nnc2n(-c3ccccc3)c(=O)c3c4c(sc3n12)CC(C)CC4 (stereo not given)	18626	.	.	.	.	.
CCC(C)NCCOc1ccc(C)cc1[N+](=O)[O-] (stereo not given)	.	.	.	.	.	.
CC(=O)OCCN(C)c1cc(SC(C)C)c2nonc2c1[N+](=O)[O-]	.	.	.	.	.	.
Cc1ccccc1CS(=O)(=O)Cc1ccc(C(=O)NC2CCCC2)o1	.	.	.	.	.	.
CCOC(=O)N1CCC(Nc2c(NCCCN(CC)c3cccc(C)c3)c(=O)c2=O)CC1	.	.	.	.	.	.
CCOc1ccccc1CNC(=O)C1CCN(c2nnc(C)c3c(C)n(-c4ccc(C)cc4)nc23)CC1	.	.	.	.	.	.
CN(Cc1ccccc1)c1nc2c(c(=O)[nH]c(=O)n2C)n1CCCc1ccccc1	.	.	.	.	.	.
FC(F)(F)c1ccccc1CN1CCN(Cc2ccccc2)CC1	.	.	.	.	.	.
Cn1nnnc1SCc1ccc(C(=O)Nc2nccs2)cc1	24214	.	.	.	.	.
CC1=C(C(=O)N2CCOCC2)CC(CC(=O)NCCc2ccccn2)C(=O)N1CCC1=CCCCC1 (stereo not given)	.	.	.	.	/	/
O=C(c1ccco1)N1CCN(C(=O)c2cc(-c3ccc(F)cc3)no2)CC1	.	.	.	.	.	.
Cc1cccc(Nc2nc(N)nc(CN3CCN(c4ccccc4F)CC3)n2)c1	.	.	.	.	/	.
CC1Cc2ccccc2N1S(=O)(=O)c1cccc(C(=O)NNC(=O)c2ccccc2F)c1 (stereo not given)	.	.	.	.	/	.
SMILES	Autofluor counter	BoNT A protease	Anthrax LF inh2	BoNT F protease	VHR inh abs	MazEF act
Cn1c(SCC(=O)c2ccccc2)nnc1-c1cnccn1	.	.	.	.	.	.
CCOC(=O)C(Cc1c(F)cccc1F)(NC(C)=O)C(=O)OCC	21936	.	.	.	.	.
COc1ccc(-c2cc(C#N)nc(Oc3ccc(Cl)cc3)n2)cc1	.	.	.	.	.	.
Cn1c(=O)[nH]c(=O)c2c1nc(N1CCN(c3cccc(Cl)c3)CC1)n2CCCc1ccccc1	/	/	/	/	.	/
c1ccc(Nc2cc(-c3ccccc3)nc3ncnn23)cc1	16695	?	.	.	.	.
Cc1cc(S(=O)(=O)Nc2nc(CN3CCOCC3)nc3sc4c(c23)CCC4)cc(C)c1C	/	/	/	/	/	.
COc1ccccc1NC(=O)c1ccc2nc(-c3ccccc3)c(-c3ccccc3)nc2c1	20872	?	.	.	.	.
CC1(C(=O)O)COC(c2ccc([N+](=O)[O-])cc2)OC1 (stereo not given)	16243	.	.	.	.	.
COc1ccccc1N1CN(Cc2ccccc2)CNC1=S	.	.	.	.	.	.
O=c1c2ccccc2[nH]c2ccc(F)cc12	.	.	.	.	.	.
CN(C)CC(=O)Nc1cc(C(F)(F)F)ccc1Cl	?	.	.	.	.	.
CCS(=O)(=O)N1N=C(c2cccc(NS(C)(=O)=O)c2)CC1c1ccc(C)cc1 (stereo not given)	21472	.	.	.	.	67
CC(=NNC(=S)N1CCCCC1)c1ccccn1	.	.	87.1	73.2	/	.
COc1ccc(C2/C(=C(\O)c3ccc4c(c3)OCCO4)C(=O)C(=O)N2Cc2cccnc2)cc1OC (stereo not given)	.	.	.	.	.	.
O=C(CSc1ncn(-c2ccccc2)n1)Nc1nc2ccccc2s1	22783	.	.	.	.	.
CCN(CC)c1nc2ccccc2nc1C(C#N)C(=O)NCCc1ccccc1 (stereo not given)	.	.	.	.	.	+
COc1ccc(S(=O)(=O)Nc2ccc3ccccc3c2)cc1C	25259	.	.	.	.	.
C(#CCN1CCOCC1)COCC#Cc1ccccc1	.	.	.	.	.	.
Cc1ccc(-n2c(N)c(C(N)=O)sc2=S)cc1	.	.	.	.	.	.
CCN(C(=O)CSc1nnc(CNc2cccc(OC)c2)n1C1CCCCC1)C1CCS(=O)(=O)C1 (stereo not given)	.	.	.	.	54.9	.
COc1ccccc1C(=O)NNC(=O)CCC(=O)NCc1ccccc1	.	.	.	.	.	.
Cc1cccc(C2=NN(c3ccccc3)[C@@H](C(=O)N3CCOC3=O)[C@@H]2c2ccc([N+](=O)[O-])cc2)c1	.	.	.	.	/	.
CCOC(=O)/C(C#N)=C1\CC2CCC1(C)C2(C)C (stereo not given)	.	.	.	.	.	.
CSc1cnn(-c2ccccc2)c(=O)c1SC	16177	.	.	.	.	.
COc1cc(/C=C2\SC(c3ccc(C)cc3)=NC2=O)cc(OC)c1OC	.	.	.	.	.	101.6
SMILES	Autofluor counter	BoNT A protease	Anthrax LF inh2	BoNT F protease	VHR inh abs	MazEF act
Cc1nc2ccccn2c1C(=O)N/N=C/c1cc(C)n(-c2ccc(Br)cc2)c1C	23974	.	.	.	.	.
CS(=O)(=O)N1CCN(c2ccc([N+](=O)[O-])c(NCCN3CCOCC3)c2)CC1	18351	.	.	.	.	.
COC(=O)Nc1ccc(S(=O)(=O)NCCO)cc1	18225	.	.	.	.	.
Cc1ccc(C(=O)Nc2ccc(N3CCOCC3)nc2)cc1	.	.	.	.	.	.
COc1ccc(CNC(=O)/C=C/[C@H]2O[C@@H](n3cc(C)c(=O)[nH]c3=O)C[C@@H]2O)cc1	.	.	.	.	/	/
O=C(Nc1cccc([N+](=O)[O-])c1)Nc1ccc2c(c1)CCC2	.	.	.	.	.	84.2
CCCCCCCCCn1cc(C(C)=O)c(=O)[nH]c1=O	.	.	.	.	50	.
O=C1c2ccccc2C(=O)N1Cc1nc2ccccc2c(=O)n1-c1ccccn1	.	.	.	.	.	.
COc1ccc(-n2c(O)c(/C=C3\C=Nc4ccccc43)c(=O)[nH]c2=O)cc1	.	.	.	?	.	304
